# PubChem BioAssay (NCI)
# About 83,000 compounds went through this panel and 20% of them were active in at least one assay; those are over-represented in the sample as a whole.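 The test compound was applied at a single concentration to cells in 96-well plates for 48 hours, and percent growth was recorded.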 Values without a mark were called inactive. Active and inactive are the calls of the source. Rule for the calls: active = growth percent below 10; inactive = the rest.
# Tests used:
# Assay in all cases: NCI-60 one-dose screen, 48 h (100 = growth as untreated, 0 = no growth, -100 = all killed)
# [1] = test system: HCT-15 colon; conditions: 10 µM unless noted
# [2] = test system: SNB-75 CNS; conditions: 10 µM
# [3] = test system: SNB-19 CNS; conditions: 10 µM unless noted
# [4] = test system: U251 CNS; conditions: 10 µM unless noted
# [5] = test system: PC-3 prostate; conditions: 10 µM unless noted
# [6] = test system: SK-MEL-5 melanoma; conditions: 10 µM unless noted
# [7] = test system: UACC-62 melanoma; conditions: 10 µM unless noted
# [8] = test system: LOX IMVI melanoma; conditions: 10 µM unless noted
# [9] = test system: SK-MEL-28 melanoma; conditions: 10 µM unless noted
# [10] = test system: SK-MEL-2 melanoma; conditions: 10 µM unless noted
# [11] = test system: EKVX NSCLC; conditions: 10 µM unless noted
# [12] = test system: SN12C renal; conditions: 10 µM unless noted
# [13] = test system: UO-31 renal; conditions: 10 µM unless noted
# [14] = test system: TK-10 renal; conditions: 10 µM unless noted
# [15] = test system: CAKI-1 renal; conditions: 10 µM unless noted
# [16] = test system: A498 renal; conditions: 10 µM unless noted
# [17] = test system: CCRF-CEM leukemia; conditions: 10 µM unless noted
# [18] = test system: MOLT-4 leukemia; conditions: 10 µM unless noted
# [19] = test system: ACHN renal; conditions: 10 µM unless noted
Structure (SMILES),growth [1],growth [2],growth [3],growth [4],growth [5],growth [6],growth [7],growth [8],growth [9],growth [10],growth [11],growth [12],growth [13],growth [14],growth [15],growth [16],growth [17],growth [18],growth [19]
COc1ccc(C(=O)c2cc(OC)c3c(c2)OCO3)cc1O,19.1%,30.6%,41%,27.9%,29.4%,-52% (active),43.6%,26.7%,65.6%,71.7%,58.4%,31.4%,46.6%,66%,55.5%,61.9%,16.5%,17.8%,
Fc1ccc(Nc2ncnc3ccc(-c4cnc5[nH]ccc5c4)cc23)cc1Cl,31.1%,-65.2% (active),40.7%,-68.2% (active),27.5%,21%,44.8%,-44.4% (active),57.4%,29.9%,14.8%,-14.2% (active),-73.8% (active),,,77.4%,40%,45.6%,-66.7% (active)
C=C1CCC2C3(C)COC(c4ccc(N(C)C)cc4)OC3CCC2(C)C1C/C=C1/C(=O)OCC1O (stereo not drawn),57.6%,73.8%,85.9%,51.1%,9.17% (active),60.7%,63.1%,11.9%,94.9%,45.1%,85.7%,44.9%,54.2%,94.3%,,109%,-41.6% (active),37.7%,79.3%
COc1cc(/C=C/C(=O)c2cccc(-n3cc(-c4cc(OC)c(OC)c(OC)c4)[nH]c3=O)c2)cc(OC)c1OC,-4.5% (active),44.6%,56.6%,-41% (active),9.89% (active),27%,7.42% (active),-55% (active),4.45% (active),-2.34% (active),51.6%,11.5%,6.2% (active),27.8%,-24.2% (active),76.4%,,-16% (active),-57.6% (active)
COc1ccc(C(=O)NC(=O)Nc2cc3c(cc2F)/C(=C/c2[nH]c(C)c(CCC(=O)O)c2C)C(=O)N3)c(F)c1,28%,9.65% (active),20%,9.72% (active),22.6%,59.6%,31.3%,38.5%,44.4%,22.1%,65.3%,27.6%,58.6%,,,12.3%,7.61% (active),33.9%,65.5%
COc1ccc2c(c1)cn1c3ccc(OC)cc3[nH]c(=O)c21,-84.4% (active),59.1%,12.3%,-90.3% (active),-72.7% (active),4.14% (active),29.9%,-79.5% (active),61%,-50.3% (active),48.5%,-11.8% (active),-74.8% (active),,,41.2%,-64.8% (active),-41.6% (active),-98.3% (active)
C=C[C@@H]1C[C@H](O)Cc2ccccc2N1,103%,102%,108%,99.1%,106%,110%,102%,104%,112%,123%,107%,103%,,95.5%,100%,99.9%,-30.7% (active),,107%
CN(C)CCCC(C#N)c1ccccc1 (stereo not drawn),103%,88.5%,103%,105%,99.1%,108%,102%,103%,119%,109%,118%,101%,104%,100%,117%,107%,105%,91.6%,
CO[C@H]1NC(=O)N(S(=O)(=O)c2ccc(Cl)cc2)[C@@H]1OC,102%,93.6%,103%,101%,97.3%,108%,100%,105%,106%,113%,101%,102%,88%,103%,92.5%,112%,,102%,105%
